AGP1 TOR yeast: yeast TOR pathway AGP1-GFP modulation; S. cerevisiae AGP1-GFP multiplex flow cytometry, 3 h; GFP as percent of DMSO wells; GFP response vs DMSO, % at 10 µM; actives 0.02% (n = 320,000);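 active = GFP response relative to DMSO above a set limit, near screen average plus 3 SD, cut at about 150% in these data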;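 note: median GFP channel fluorescence of the gated AGP1 strain per well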
VLA-4 inh: inhibition in a human VLA-4 binding assay | AID 2557 | actives 0.2% (n = 330,000) | P13612 | VLA-4 expressing cells, ligand binding flow cytometry | inhibition, % (about 7 µM as worked out from the volumes in the protocol); in the data active = inhibition above about 50%
Target sequence (P13612 whole entry, looked up): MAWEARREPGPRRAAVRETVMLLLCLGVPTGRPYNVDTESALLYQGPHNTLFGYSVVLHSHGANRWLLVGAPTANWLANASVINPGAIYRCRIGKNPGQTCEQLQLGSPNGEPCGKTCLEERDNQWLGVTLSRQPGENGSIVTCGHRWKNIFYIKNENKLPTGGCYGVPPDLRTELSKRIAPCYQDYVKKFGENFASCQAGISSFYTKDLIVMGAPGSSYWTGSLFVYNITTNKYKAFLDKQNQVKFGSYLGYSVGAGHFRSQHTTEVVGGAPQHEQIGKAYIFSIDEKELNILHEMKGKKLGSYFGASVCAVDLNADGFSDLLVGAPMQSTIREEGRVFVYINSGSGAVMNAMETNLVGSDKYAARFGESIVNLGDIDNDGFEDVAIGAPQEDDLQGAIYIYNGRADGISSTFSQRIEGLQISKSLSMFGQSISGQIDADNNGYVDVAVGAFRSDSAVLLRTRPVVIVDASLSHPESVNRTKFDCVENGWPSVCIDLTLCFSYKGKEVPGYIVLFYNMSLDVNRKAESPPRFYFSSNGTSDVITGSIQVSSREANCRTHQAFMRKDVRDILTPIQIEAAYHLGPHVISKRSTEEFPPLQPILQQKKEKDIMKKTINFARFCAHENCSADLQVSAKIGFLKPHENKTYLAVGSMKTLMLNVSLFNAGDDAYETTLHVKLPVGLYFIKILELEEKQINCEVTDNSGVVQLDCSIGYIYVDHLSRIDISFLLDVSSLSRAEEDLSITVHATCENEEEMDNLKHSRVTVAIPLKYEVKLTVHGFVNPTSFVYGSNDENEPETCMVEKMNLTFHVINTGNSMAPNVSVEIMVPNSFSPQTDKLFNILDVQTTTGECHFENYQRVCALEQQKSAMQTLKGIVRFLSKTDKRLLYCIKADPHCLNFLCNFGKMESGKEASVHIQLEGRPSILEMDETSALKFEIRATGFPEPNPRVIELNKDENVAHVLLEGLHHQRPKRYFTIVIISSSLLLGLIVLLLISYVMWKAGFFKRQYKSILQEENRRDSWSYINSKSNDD
RPL19A TOR yeast: yeast TOR pathway RPL19A-GFP modulation. S. cerevisiae RPL19A-GFP strain, flow cytometry, 3 h; hits give low values. percent response vs DMSO, % at 10 µM. actives 0.3% (n = 330,000). AID 2025;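 active = percent response vs DMSO below 50%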;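 note: median channel GFP fluorescence of the barcoded RPL19A-GFP strain; lower means less RPL19A-GFP as with rapamycin TOR inhibition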
LAP4-GFP MLPCN: yeast TOR pathway LAP4-GFP modulation; actives 0.34% (n = 320,000); GFP response vs DMSO, % at 10 µM; AID 2023; S. cerevisiae LAP4-GFP multiplex, flow cytometry GFP, 3 h; median GFP as percent of DMSO wells;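 active = GFP response vs DMSO above a set limit, about the screen mean plus 3 SD, cut at about 150% in these data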
CIT2-GFP yeast: yeast TOR pathway CIT2-GFP modulation; S. cerevisiae CIT2-GFP strain, flow cytometry, 3 h; 100 means same as DMSO wells; GFP response vs DMSO, % at 10 µM; actives 0.065% (n = 320,000);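 active = GFP response relative to DMSO above a set limit, near the screen mean plus 3 SD, cut at about 150% in these data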;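 note: ratio of well median GFP fluorescence to mean of DMSO wells on the plate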
MEP2 TOR yeast: alters MEP2-GFP fluorescence in TOR pathway yeast screen; GFP response vs DMSO, % at 10 µM; actives 0.51% (n = 330,000); S. cerevisiae MEP2-GFP strain, flow cytometry GFP, 3 h; 100% = DMSO control level;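 active = GFP response versus DMSO above a set limit, roughly screen mean plus 3 SD, cut at about 180% in these data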;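 note: median GFP fluorescence of the barcode-gated MEP2-GFP cells per well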
LAP4-GFP pick2: yeast LAP4-GFP modulation, second cherry pick | shares compounds with LAP4-GFP MLPCN | S. cerevisiae LAP4-GFP strain, flow cytometry GFP, 3 h | GFP response vs DMSO, % at 10 µM | actives 20% (n = 590);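 active = GFP signal as percent of the solvent control above about 150%, meaning raised reporter expression, limit read from the data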
MEP2-GFP pick2: reconfirmed MEP2-GFP TOR pathway modulator in yeast; shares compounds with LAP4-GFP MLPCN; AID 2622; GFP response vs DMSO, % at 10 µM; actives 10% (n = 590); S. cerevisiae MEP2-GFP strain, flow cytometry GFP, 3 h;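 active = GFP signal above 150% of the solvent control wells, that is a rise of more than half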;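 note: median channel GFP fluorescence of all gated yeast cells per well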
RPL19A-GFP pick2: reconfirmed modulator of RPL19A-GFP TOR reporter in yeast. shares compounds with LAP4-GFP MLPCN. S. cerevisiae RPL19A-GFP strain, flow cytometry GFP, 3 h; hits give low values; 100% means same as DMSO wells. GFP response vs DMSO, % at 10 µM. actives 3% (n = 590). AID 2623;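 active = under 65% GFP response relative to DMSO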;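 note: median GFP channel fluorescence per well over the all cells gate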
CIT2-GFP pick2: yeast CIT2-GFP TOR reporter modulation, second cherry pick; shares compounds with LAP4-GFP MLPCN; S. cerevisiae CIT2-GFP strain, flow cytometry GFP, 3 h; DMSO control wells read 100%; GFP response vs DMSO, % at 10 µM; actives 8% (n = 590);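 active = GFP response vs DMSO above about 150%, limit read from the data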;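 note: median green fluorescence per well over all gated yeast cells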
AGP1 GFP CP2: reconfirmed modulator of AGP1-GFP TOR reporter in yeast. shares compounds with LAP4-GFP MLPCN. S. cerevisiae AGP1-GFP strain, flow cytometry GFP, 3 h. percent response vs DMSO, % at 10 µM. 590 tested, under 10 active. AID 2643;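 active = over 150 percent of DMSO response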;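 note: median GFP channel fluorescence over all cells without mother daughter split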
s288c autofluor: yeast s288c autofluorescence artifact, counter-screen. shares compounds with LAP4-GFP MLPCN. S. cerevisiae s288c, 520 nm autofluorescence, flow cytometry, 3 h; hits give high values; zero means same as solvent-only cells. fluorescence change (kMESF span) at 33 µM. 610 tested, under 10 active. AID 2757;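 active = fluorescence span over the dose series, or activity score, above about 33, limit read from the data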
Yeast autofl DR: yeast s288c autofluorescence artifact in dose response; S. cerevisiae s288c parental, compound autofluorescence, flow cytometry, 3 h; fluorescence change (span) at 33 µM; shares compounds with LAP4-GFP MLPCN; 110 tested, under 10 active;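 active = fluorescence change span, or the activity score built from it, above 25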
TORC1 bypass: wildtype yeast growth loss with TORC1 bypass cells unaffected. growth rating (0-3) at 30 µM. 120 tested, under 10 active. AID 504456. S. cerevisiae BY4741 spot growth rating, 48-72 h; hits give low values. shares compounds with LAP4-GFP MLPCN;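 active = growth rating at most 1 for wild type yeast while the TORC1 bypass strain still grows fully, rated 3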
Each line names hits and unclear results; the compound was inactive in the other large screens (follow-up assays come after a bar, where shown); ! = a repeat was not active. In the library only some 1.1% were active in any assay of this set; here they are far more common.

CCOC(=O)c1c(CSCc2ccccc2)oc2ccc(O)c(CN(C)C)c12	none | LAP4-GFP pick2 inactive | MEP2-GFP pick2 inactive | RPL19A-GFP pick2 inactive | CIT2-GFP pick2 inactive | AGP1 GFP CP2 inactive
CCOC(=O)c1sc(Nc2ccccc2Cl)nc1C	none | LAP4-GFP pick2 inactive | MEP2-GFP pick2 inactive | RPL19A-GFP pick2 inactive | CIT2-GFP pick2 inactive | AGP1 GFP CP2 inactive
CSC1=NS(=O)(=O)c2c(C)nn(C)c2S1	LAP4-GFP MLPCN 153.7 | s288c autofluor inactive | Yeast autofl DR inactive | TORC1 bypass inactive
CC(C)(C)C(=O)NC(=S)NNC(=O)c1sc2ccccc2c1Cl	LAP4-GFP MLPCN 232.7 | s288c autofluor inactive
CCN(CC)c1ccc(C(=O)O)cc1	none
N#Cc1ccc(N=c2ssnc2Cl)cc1	LAP4-GFP MLPCN 158! | LAP4-GFP pick2 inactive | MEP2-GFP pick2 inactive | RPL19A-GFP pick2 inactive | CIT2-GFP pick2 inactive | AGP1 GFP CP2 inactive | s288c autofluor inactive
COc1cccc(OC)c1-c1nn2c(-c3ccco3)nnc2s1	none
O=C1C2C3C=CC(C3)C2C(=O)N1/N=C/c1cc(Br)cc([N+](=O)[O-])c1O (configuration not stated)	LAP4-GFP MLPCN 180 | LAP4-GFP pick2 inactive | MEP2-GFP pick2 inactive | RPL19A-GFP pick2 inactive | CIT2-GFP pick2 inactive | AGP1 GFP CP2 inactive
Cc1cc(NCc2ccccn2)n2nc(C)c(-c3ccccc3)c2n1	none
CCc1ccc(C2=NN(S(C)(=O)=O)C(c3cccs3)C2)cc1 (configuration not stated)	LAP4-GFP MLPCN 258, CIT2-GFP yeast 230, MEP2 TOR yeast 378 | LAP4-GFP pick2 253 | MEP2-GFP pick2 484 | RPL19A-GFP pick2 inactive | CIT2-GFP pick2 384 | AGP1 GFP CP2 inactive
Cc1ccc(C(=O)Nc2sc3c(c2C(=O)O)CCC(C)C3)o1 (configuration not stated)	none
Cc1nn2c(NCc3ccccn3)c3c(nc2c1-c1ccccc1)CCC3	LAP4-GFP MLPCN 152 | s288c autofluor inactive
CSCc1c(C(=O)NCCc2ccccn2)oc2ccccc12	none
Cc1cc(C)c(C(=O)N2CCC(N3CCC(C(=O)NC(C)C)CC3)CC2)o1	none
COc1ccc(CCN=C(N)NS(=O)(=O)c2cc(F)ccc2F)cc1	none
CC1(C)Cc2c(sc(NC(=O)c3ccc4c(c3)OCCO4)c2C(N)=O)C(C)(C)N1	CIT2-GFP yeast 152.8 | LAP4-GFP pick2 inactive | MEP2-GFP pick2 inactive | RPL19A-GFP pick2 inactive | CIT2-GFP pick2 inactive | AGP1 GFP CP2 inactive
C/C(=N/NC(=O)c1cc(C)[nH]n1)c1ccncc1	none
O=C(/C=C/c1ccccc1)NC(=S)NNC(=O)Cc1cccs1	none | LAP4-GFP pick2 inactive | MEP2-GFP pick2 inactive | RPL19A-GFP pick2 inactive | CIT2-GFP pick2 inactive | AGP1 GFP CP2 inactive | s288c autofluor inactive
Oc1c(I)cc(I)c2cccnc12	LAP4-GFP MLPCN 238 | LAP4-GFP pick2 167 | MEP2-GFP pick2 inactive | RPL19A-GFP pick2 inactive | CIT2-GFP pick2 inactive | AGP1 GFP CP2 inactive | s288c autofluor inactive | Yeast autofl DR inactive | TORC1 bypass inactive
N/C(Cc1ccc(Cl)cc1Cl)=N\OC(=O)Cc1ccccc1	none
CCOC(=O)Cn1nc(NC(=O)c2ccc(C(=O)OC)cc2)cc1C	none
COc1ccccc1-n1cnnc1SCC(=O)Nc1ccccc1	none
Cc1ccccc1N(CC(N)=O)S(C)(=O)=O	none
CN(CC(=O)Nc1cccc(F)c1)C(=O)CSc1ccccc1F	none
CCS(=O)(=O)N1CCC(C(=O)Nc2ccc3c(c2)CCC3)CC1	CIT2-GFP yeast 154 | LAP4-GFP pick2 inactive | MEP2-GFP pick2 inactive | RPL19A-GFP pick2 inactive | CIT2-GFP pick2 inactive | AGP1 GFP CP2 inactive
O=C(COC(=O)c1c[nH]c2ccccc12)NC1CCCCC1	none
Cc1ccc(C2=NN(S(C)(=O)=O)C(c3cccs3)C2)cc1 (configuration not stated)	none
CC(C)c1ccc(C(=O)NNC(=O)C2C3CCC(C3)C2C(=O)O)cc1 (configuration not stated)	none
CN(C)S(=O)(=O)c1ccc(NC(=O)CN2C(=O)NC(Cc3ccccc3)C2=O)cc1 (configuration not stated)	none
O=C(NC(=S)NNC(=O)c1ccc(Cl)cc1Cl)c1cccnc1	MEP2 TOR yeast 184 | s288c autofluor inactive
CN(CC(=O)Nc1ccc(Cl)cc1)C(=O)CCC1CCCC1	none
CCc1ccccc1NC(=O)c1ccc2nc(N3CCOCC3)sc2c1	none
